Bioassay records from PubChem BioAssay.
Pf growth 48h = P. falciparum growth inhibition at 48 hours (one generation) | P. falciparum luciferase growth in erythrocytes, 48 h | Potency, µM (top dose mostly 28.7 µM), for the others: at the highest dose activity change, negative = inhibition, usual class: inhibitors | hit rate 5.9% among 310,000 | AID 504832; further: potency means the concentration at half of the fitted maximal effect; on the % scale 0 is the no-effect control and ±100 the full control effect
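Growth was read as firefly luciferase luminescence after a 48 h, 37 C, 5% CO2 exposure of compounds to reporter-bearing P. falciparum cultures (0.1% parasitemia, 2% hematocrit final) in Albumax-supplemented RPMI 1640.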
Shiga inhibitor = blocks Shiga toxin action in Vero cells. inhibition, % at 38.7 µM. Vero cells, Shiga toxin protein synthesis inhibition reporter. hit rate 9.2% among 290,000; in the data active means inhibition mostly above about 28%, no sharp cut-off; inactive means mostly below about 43%; further: 0% is about no effect
Pf growth 96h = P. falciparum growth inhibition at 96 hour, primary screen for plastid delayed-death inhibitors; P. falciparum luciferase reporter growth, 96 h; Potency, µM (highest dose often 28.7 µM), without a hit: at the top dose activity change, negative = inhibition, usual class: inhibitors; hit rate 6.9% among 320,000; further: potency means the concentration at half of the fitted maximal effect; on the % scale 0 is the no-effect control and ±100 the full control effect
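96 h incubation, 37 C, 5% CO2, of luciferase-reporter P. falciparum-infected RBCs (2% hematocrit, 0.05% parasitemia final) with test compounds; endpoint luminescence.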
HCV inh = HCV inhibition; Huh7.5.1 HCVcc-Cre infection, luciferase reporter, 44 h; Potency, µM (highest dose often 41.8 µM), for inactives: at the top dose activity change, negative = inhibition, most hits filed as inhibitors; hit rate 3.4% among 340,000; AID 651820; further: potency means the concentration at half of the fitted maximal effect; on the % scale 0 is the no-effect control and ±100 the full control effect
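Infectious HCV cell culture screen: compound-treated cells (1,000/well, pre-plated 4 h) are infected with HCVcc-Cre at roughly 0.5 moi and grown 44 h. Infection is quantified by luciferase signal after 15 min substrate incubation at room temperature.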
Cycloheximide cs = counter-screen for Shiga toxin inhibitors: cycloheximide protein synthesis inhibition | cell reporter, cycloheximide protein synthesis inhibition counterscreen | max response, % | hit rate 12% among 300,000; in the data active means max response mostly above about 13%, no sharp cut-off; inactive means mostly below about 14%; further: read at 38.3 µM for the half of the compounds with a filed dose; 0% is about no effect
AMA1-RON2 inh = AMA1-RON2 (P. falciparum) interaction inhibition; AlphaScreen AMA1-biotinylated RON2 peptide binding; Potency, µM (top dose mostly 58.2 µM), inactives show at the top dose activity change, negative = inhibition, actives largely listed as inhibitors; hit rate 0.2% among 360,000;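 further: potency means the concentration at half of the fitted maximal effect; 0% = vehicle wells and -100% = peptide control; nearly all actives have a fitted effect of over 45% in size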
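AMA1 (3D7) with his tag at 25 nM final met compounds first, then biotinylated RON2 peptide at 25 nM; detection used donor plus acceptor beads, 10 µg/mL apiece, read by AlphaScreen after 30 min at room temperature.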
An asterisk follows results filed as active; i = inactive; u = inconclusive; x = not tested or not shown; [ ] = remark or other dose. Rows were chosen to be rich in hits. Some 21% of all compounds tested hit in one or more screens of this group. Unless noted, the call rests on the fitted dose curve; in most records, active means well fitted curve in the direction sought with a large enough effect; inconclusive means small, poorly fitted or top-dose-only effect, or another doubt; inactive means no such curve, though single readings can be large; an effect the other way counts as inactive or inconclusive.

SMILES	Pf growth 48h	Shiga inhibitor	Pf growth 96h	HCV inh	Cycloheximide cs	AMA1-RON2 inh
NS(=O)(=O)c1cc(C(=O)Nc2ccc3c(c2)OCCCO3)ccc1Cl	56.6%	58.4*	32.9%	-5.7%	19.0*	-6.8%
CC(=O)c1cccc(NC(=S)NCc2ccccc2)c1	0.0%	-1.8	33.8%	u	-1.3	-4.4%
O=C(Nc1nccs1)c1ccc(COc2ccccc2Br)o1	u	53.0*	x	11.2µM*	41.2*	4.4%
Cc1c(N=C/C=C/c2ccccc2)c(=O)n(-c2ccccc2)n1C	x	-11.1	x	4.5%	-2.1	-4.2%
O=c1cnn(-c2ccccc2)c(-c2ccccc2)c1	39.4%	62.4*	-17.5%	u	22.9*	15.3%
O=C(/C=C/c1cccc(Cl)c1)Nn1c(-c2cccs2)nc2ccccc2c1=O	-0.7%	-2.4	2.08µM*	-15.3%	-0.4	8.0%
Cc1ccc(C2C(C#N)=C(N)N(N(C)C)C3=C2C(=O)CCC3)cc1 (centres undefined)	-9.2%	-8.9	-11.4%	6.2%	-3.9	7.6%
Cc1cc2c(cc1S(=O)(=O)Nc1ccc(OC(F)(F)F)cc1)OCC(=O)N2	21.3%	-0.5	19.5%	-21.4%	-5.4	-15.7%
COc1ccc(CNC(=O)c2cc(C3CC3)nc3c2cnn3C(C)C)cc1	13.1µM*	x	14.7µM*	2.24µM*	x	4.7%
CCN(c1ccccc1)S(=O)(=O)c1cccc(C(=O)NCC(c2ccc(OC)cc2)N2CCCCC2)c1 (centres undefined)	x	x	x	x	x	28.1%
CCN1CCN(CCCNC(=O)c2ccc(NC(=O)C3=CSCCO3)cc2)CC1	14.5%	7.7	45.0%	18.9%	1.2	-11.6%
Cc1cc(=O)oc2cc(OCC(=O)N3CCCc4ccccc43)ccc12	u	-11.5	x	-22.0%	-1.0	-2.0%
NC(=O)CSc1nc2scc(-c3ccco3)c2c(=O)n1-c1ccccc1	-6.1%	-8.6	x	u	0.3	u
O=CN(/C=C1\Sc2ccccc2C1=O)Cc1ccccc1	125.2%	67.2*	x	5.2%	40.0*	12.2%
NC(=O)C1CCN(C(=O)c2ccc(NS(=O)(=O)c3ccc(Br)s3)cc2)CC1	34.0%	x	11.4%	16.7%	x	12.5%
COCCNC(=O)NC(=O)CN1C(=O)NC(Cc2c[nH]c3ccccc23)C1=O (centres undefined)	10.0%	-5.9	37.9%	21.5%	-1.0	8.2%
COC(=O)c1cccc(OCCCN2CCC(C(O)(c3ccccc3)c3ccccc3)CC2)c1	x	x	x	x	x	-10.0%
CCCc1cnc(N2CCN(S(=O)(=O)c3cccs3)CC2)nc1	104.2%	6.9	u	4.3%	0.8	7.3%
Brc1ccc(N/N=C(/N=Nc2nn[nH]n2)c2ccccc2)cc1	3.29µM*	52.5	1.85µM*	5.62µM*	19.0*	-4.6%
CN(C)S(=O)(=O)N1CCN(c2ccc([N+](=O)[O-])c(NC3CC3)c2)CC1	4.15µM*	-15.7	u	3.5%	-1.7	-28.5%
COc1ccc(-c2csc(C)n2)cc1OC	x	1.0	7.7%	-15.1%	4.9	-2.1%
COc1ccc(-c2ccc(SCC(=O)c3ccc(F)cc3)nn2)cc1OC	u	-3.5	u	u	11.3	1.8%
CN(C)S(=O)(=O)c1cc(NC(=O)C2=COCCO2)ccc1Cl	-16.1%	x	11.7µM*	23.1%	x	-0.5%
CCCc1nc2c(c(=O)c3ccccc3n2C)c(=O)n1-c1ccc(F)cc1	u	15.3	u	7.8%	-2.1	-2.0%
COc1ccc2nc(C)c3c(c2c1)OC(C)C3 (centres undefined)	30.3%	15.2	2.7%	-18.5%	-3.0	-0.3%
SMILES	Pf growth 48h	Shiga inhibitor	Pf growth 96h	HCV inh	Cycloheximide cs	AMA1-RON2 inh
COc1ccc(NCC(=O)N/N=C/C=C\c2ccccc2)cc1	15.8%	19.3*	2.62µM*	0.2%	21.0*	34.0%
CCOC(=O)c1sc(N)c(C(=O)Nc2ccccc2)c1C	84.1%	46.4*	2.8%	12.3%	27.0*	-2.1%
CC1CCN(C(=O)c2ccc3c(c2)OCCO3)CC1	-16.5%	55.3*	x	-1.7%	46.4*	-11.3%
O=C(COc1ccc(F)cc1)N1CCCc2ccccc21	-1.9%	44.2	-0.4%	0.5%	11.3	15.4%
CC(=O)Oc1ccc(-c2csc(Nc3cccc(C)n3)n2)cc1	84.0%	91.2*	u	u	45.3*	11.0%
CN1CCN(c2nc(-c3ccccc3Cl)nc3ccccc23)CC1	-28.1%	-2.6	-19.8%	-4.8%	-3.9	-0.7%
CCOc1ccc(CCNC(=O)c2ccc(CS(=O)Cc3ccc(Cl)cc3)o2)cc1OCC (centres undefined)	-9.0%	-2.3	u	2.51µM*	-2.8	-10.9%
Cc1c(N=C/C=C/c2ccccc2)cnn1C	25.3%	32.6	94.2%	0.7%	23.0*	-2.2%
Nc1sc2c(c1C(=O)NCCc1ccccc1)CCC2	13.1µM*	34.0	-10.9%	-2.3%	17.3	24.5%
CC(=O)Nc1ccc(OS(=O)(=O)c2ccc([N+](=O)[O-])cc2)cc1	13.1µM*	1.2	0.7%	-6.4%	6.3	-2.8%
CCCSc1nc2cc(C)c(C)cc2n1CC(C)O (centres undefined)	30.7%	72.5*	27.1%	-10.6%	26.3*	5.7%
CCOC(=O)C1(Cc2cccc(Cl)c2)CCCN(C(=O)c2cnn(CC)c2)C1 (centres undefined)	-4.3%	39.5*	15.4%	x	22.2*	-4.7%
CC(=O)C[C@H](c1ccc([N+](=O)[O-])cc1)c1c(O)c2ccccc2oc1=O	-12.2%[12.8 µM]	x	u	x	x	x
Cc1[nH]nc2c1C(c1ccc(Cl)cc1)C(C#N)=C(N)O2 (centres undefined)	-0.3%	-12.5	-36.9%	14.1%	19.3*	-8.5%
COC(=O)Cc1ccc(NC(=S)N2CCN(CCO)CC2)cc1	x	x	x	28.2%	x	9.6%
Fc1cccc(NCCc2c[nH]c3ccccc23)n1	20.8%	40.4	35.0%	u	37.3*	u
N#CCc1nc(-c2cc3ccccc3oc2=O)cs1	88.6%	50.5*	2.7%	u	41.4*	11.5%
CC1CC(C)CN(C(=O)COC(=O)c2ccc3c(c2)OCCO3)C1 (centres undefined)	x	x	x	13.8%	x	0.2%
CCOC(=O)C1=C[C@@H](CC)N(S(=O)(=O)c2ccccc2)[C@H]1c1ccccc1	x	x	x	x	x	4.4%
COc1ccc(NS(=O)(=O)c2cccc(C(=O)NCC(c3ccc(OC)cc3)N3CCCCC3)c2)cc1 (centres undefined)	x	x	x	u	x	24.3%
